From PubChem
KKLEB tox: counter-screen for CF NF-kB inhibitors: cytotoxicity | KKLEB CF airway cells viability, ATPlite luminescence, overnight; hits give low values; cells stimulated with P. aeruginosa culture filtrate | 360,000 compounds, 0.36% hits | activity change (cytotoxicity), % at 5 µM;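 active means corrected activity change at or below -50% at 5 µM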
EWS-Fli inh: EWS/Fli transcriptional activity inhibition | inhibition, % at 12.6 µM | 350,000 compounds, 0.67% hits | AID 651661 | A673 NR0B1-luciferase reporter, viability-normalised;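 active means mean inhibition of at least 50% after viability correction, with every replicate also passing that limit; inconclusive means mean reaches 50% but only one of two replicates passes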;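 further: firefly luciferase signal divided by Alamar Blue viability fluorescence both relative to DMSO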
TWEAK Fn14 block: inhibitors of TWEAK-Fn14 interaction signaling | TWEAK-stimulated Fn14 reporter cells, luciferase luminescence, 8 h | inhibition, % at 10 µM | 360,000 compounds, 2% hits | AID 1159606; in the data active means inhibition above about 50%
LGR2 antag: blocks bursicon-induced cAMP signaling via Drosophila LGR2; inhibition, % at 9.99 µM; AID 720647; 380,000 compounds, 0.35% hits; HEK293 LGR2, CRE-luciferase, bursicon-stimulated, 4 h;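 active means drop in luminescence signal, shown as inhibition above about 50% in the replicate tests, limit read from the data, passing the limit was not always enough; inconclusive means probably only some replicates passing the limit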;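 further: agonist challenge used bursicon conditioned medium at about half maximal strength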
CF NFkB inh: blocks PAF-induced NF-kB reporter in cystic fibrosis cells; KKLEB NF-kB-GFP reporter, GFP fluorescence overnight; 360,000 compounds, 0.86% hits; inhibition, % at 5 µM;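 active means at least 50% inhibition at 5 µM, scaled per plate between neutral and stimulator controls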;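 further: PAF is a Pseudomonas aeruginosa culture filtrate used as stimulus; plate controls were PAF-stimulated DMSO wells for no effect and unstimulated DMSO wells for full effect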
TROY signal inh: blocks TROY-dependent signaling in reporter cells; Q293 LMP1-TROYcd NF-kB luciferase reporter, 4 h; inhibition, % at 10 µM; 360,000 compounds, 0.98% hits; AID 1347056;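 active means compounds whose plate-normalised and pattern-corrected inhibition of the luciferase reporter signal at the single screening dose is 50% or more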
Numbers without * were called inactive; u = inconclusive; x = not tested or not shown; + = active, no number. Shown are actives, neighbours in structure and some others; about 2.6% of the full set was active somewhere.

SMILES	KKLEB tox	EWS-Fli inh	TWEAK Fn14 block	LGR2 antag	CF NFkB inh	TROY signal inh
Cc1cccc(NC(=O)c2ccc(Cl)c(S(=O)(=O)N3CCCC3)c2)n1	-1	-42	-12	-21	8	-14
CC(C)CCn1cnc2c(oc3nc4c(cc32)CCCC4)c1=O	-3	-8	76*	68*	10	55*
CC(C)C[C@@H](CN1CCC[C@@H]1CN1C(=S)NC[C@@H]1Cc1ccccc1)N1C[C@H](Cc2ccc(O)cc2)N(CC2CCCCC2)C1=S	-10	-4	-7	15	23	13
Clc1cccc(-c2cc3nc4c(c(N5CCN(c6cnccn6)CC5)n3n2)CCCC4)c1	-14	x	61*	x	20	26
CCCN(C)C[C@@H]1OCCCC[C@@H](C)Oc2ccc(NS(C)(=O)=O)cc2C(=O)N([C@H](C)CO)C[C@H]1C	x	7	x	-13	x	x
COc1ccc(F)cc1-c1cc(NC=O)c2ncc(-c3cc(OC)c(OC)c(OC)c3)n2c1	4	60*	74*	20	26	47
Cn1c(Cl)nc2ccccc21	6	x	19	x	-6	5
C[C@@H]1CN([C@H](C)CO)C(=O)c2cc(NC(=O)Nc3ccc(F)cc3)ccc2O[C@@H](C)CCCCO[C@@H]1CN(C)Cc1ccc2c(c1)OCO2	x	21	x	20	x	x
O=C(Nc1ccc(-c2nc3ccccc3o2)cc1)c1ccc(N2C(=O)C3C4C=CC(C4)C3C2=O)cc1 (stereo not given)	-10	x	21	0	18	57*
CC(=O)N(Cc1ccc(F)cc1)C1=C(NCc2ccccc2)C(=O)c2ccccc2C1=O	-53*	x	51*	x	92*	38
CN(C)c1ccc(C=c2c3cc([N+](=O)[O-])ccc3n3c2cc(-c2ccccc2)[n+]3C)cc1	-52*	56*	76*	43	-30	43
COC(=O)C1=C(C(=O)OC)[C@@H]2N(C)c3ccccc3[C@@]23C[C@@H](C(=O)OC)N(C(=O)c2cccs2)C3=N1	-6	7	25	2	30	24
COc1cc(C(=O)NCc2cccnc2)ccc1OCC(=O)Nc1cccc(C(F)(F)F)c1	11	16	12	1	3	9
Cc1ccc2c(Cl)cc(Cl)c(OCC(=O)Nc3cc(S(=O)(=O)N(C)C)ccc3C)c2n1	-5	-4	80*	8	20	38
Cc1c(CCOC(=O)C23CC4CC(CC(C4)C2)C3)sc[n+]1CC#N	-63*	46	26	x	76*	10
O=C(CC1(O)C(=O)N(CCc2ccccc2)c2ccccc21)c1ccco1 (stereo not given)	2	x	86*	x	12	x
COc1ccccc1CNc1nc(NCc2ccccc2)nc2ccsc12	-9	17	0	33	-7	50*
O=C(C1CCOCC1)N1[C@@H](CO)[C@@H]2c3ccccc3NC[C@@H]21	x	4	x	-2	x	x
CCCNC(=O)N1CC2(CCN(C(=O)C3CCCC3)CC2)c2c([nH]c3cc(OC)ccc23)[C@H]1CO	x	9	x	-6	x	x
CN(C)CCNc1ncnc2c1cnn2-c1ccc(Cl)cc1	-13	-35	9	-25	5	18
O=C(Nc1nnc(C2CC2)s1)c1ccc(Cl)c(S(=O)(=O)N2CCc3ccccc3C2)c1	-4	1	50	-8	-11	56*
Cc1ccc(C)c(S(=O)(=O)N2CCN(C(=O)c3cc(-c4cccs4)nn3-c3ccccc3)CC2)c1	-10	10	64*	32	31	33
O=C(Nc1cccc2ccccc12)ON=C1CCCCC1	-3	9	81*	4	-10	76*
CCCNC(=O)C[C@H]1CC[C@H]2[C@@H](COc3ccc(NC(=O)NC(C)C)cc3C(=O)N2C)O1	x	-3	x	-7	x	x
CC(=O)N1[C@H](CO)[C@H]2c3ccccc3N(S(=O)(=O)c3ccccc3F)C[C@H]21	x	-3	x	9	x	x
SMILES	KKLEB tox	EWS-Fli inh	TWEAK Fn14 block	LGR2 antag	CF NFkB inh	TROY signal inh
COc1ccc(S(=O)(=O)N[C@H]2CC[C@H](CCNC(=O)Cc3ccccn3)O[C@H]2CO)cc1	x	-5	x	8	x	x
Cc1noc(C)c1NC(=O)N(C)C[C@H]1OCCCC[C@@H](C)Oc2ccc(NC(=O)Cc3ccccc3)cc2C(=O)N([C@@H](C)CO)C[C@H]1C	x	-3	x	5	x	x
CC(=O)Nc1sc2c(c1-c1nc3ccccc3s1)CN(C(C)C)CC2	-44	54*	1	102*	-83	12
COc1ccc(-c2ccc3oc(-c4ccsc4)cc(=O)c3c2)cc1F	13	-60	-28	-25	-29	-69
O=C(C[C@@H]1C[C@H]2c3cc(NC(=O)C4CCOCC4)ccc3O[C@H]2[C@@H](CO)O1)NCC1CC1	x	0	x	-5	x	x
CCCOc1ccc(F)cc1-c1cc(C(=O)Nc2cc(OC)c(OC)c(OC)c2)[nH]n1	3	22	64*	51*	-50	9
O=[N+]([O-])c1cc(S(=O)(=O)N2CCCCCC2)ccc1F	-26	25	-1	23	51*	9
C[C@H]1C[C@H]2[C@@H]3CCC4=CC(=O)C=C[C@]4(C)[C@@]3(Cl)[C@@H](O)C[C@]2(C)[C@@]1(O)C(=O)CO	-24	3	2	3	64*	20
Cc1ccc2c(c1)cc(C)c1nnc(SCC(=O)NCc3ccco3)n12	-1	3	9	13	-25	-8
CCCCCCCn1c2c(c(=N)c3c1CCC3)CCCC2	-23	63*	61*	x	47	48
Cc1onc(-c2ccccc2Cl)c1C(=O)Nc1nc2c(s1)CCCC2	1	x	-13	x	-12	52*
CC(C)n1cnc2cc(NCc3nc4ccccc4n3C)ccc21	-28	-70	60*	-15	-3	67*
O=C(NCc1cc(C(F)(F)F)ccc1Cl)c1cccc2c1C(=O)c1ccc(N3CCC(N4CCCCC4)CC3)cc1S2(=O)=O	-14	48	-93	+	-15	-7
COC1=CC(=O)c2c(ccc3ncnc(N)c23)C1=O	-90*	40	100*	96*	82*	54*
COc1ccc(-n2c(Cc3cccn3C)nnc2SCC(=O)Nc2ccc(C)c(Cl)c2)cc1	-18	11	52*	-3	0	-16
Cc1cccc(C#CC2=CC(=O)CC(C)(C)C2)c1	-5	-12	-7	x	19	-45
O=C(C[C@H]1C=C[C@@H](NC(=O)Nc2cc(F)ccc2F)[C@@H](CO)O1)NCCCN1CCOCC1	x	-3	x	-14	x	x
CO[C@H]1CN(C)C(=O)c2cc(NC(=O)c3ccccc3F)ccc2OC[C@@H](C)NC[C@H]1C	x	4	x	-10	x	x
CCOc1ccc(N2C(=O)S/C(=C\c3ccc(O)c(OC)c3)C2=O)cc1	9	18	4	-2	0	3
